Data reported in PubChem BioAssay (NCATS).
Results filed as inconclusive are left out. The source made the active and inactive calls. Unless noted, calls follow the shape of the dose curve; as a rule, active = well fitted curve in the direction sought with a large enough effect; inconclusive = small, poorly fitted or top-dose-only effect, or another doubt; inactive = no such curve, though single readings can be large; an effect the other way counts as inactive or inconclusive.

Assays:
[1] = AP1 Signaling Pathway (AID 357; active = well fitted curve in either direction with a large enough effect, not every such curve was filed as active;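 also: ME-180 reporter cells stimulated with EGF at its EC50 level; % is scaled to controls: 0 for no effect and ±100 for the full control effect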); settings: ME-180 (cervical carcinoma) AP-1-bla reporter, EGF-induced, beta-lactamase ratio, 5 h; at 17.2 µM (top of the series) unless noted
Procedure, shortened: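 Cells are seeded overnight, exposed to compound titrations and an EC50 level of EGF for 5 hours at 37 °C, then loaded with CCF4 dye for 2.5 hours. Beta-lactamase activity under the AP-1 element is read as a blue/green ratio.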

[2] = NFAT Signaling Pathway (AID 444; active = well fitted curve in either direction with a large enough effect, not every such curve was filed as active;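 also: carbachol stimulus at about its EC50 of 1 µM final; % is scaled to controls: 0 for no effect and ±100 for the full control effect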); settings: Jurkat NFAT-bla M1, carbachol, beta-lactamase ratio, 5 h; at 17.2 µM (top of the series) unless noted
Procedure, shortened: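 Jurkat cells with NFAT-driven β-lactamase reporter and co-expressed M1 receptor, stimulated with carbachol (final 1 uM, ~EC50), compound titration, 5 h at 37 °C. CCF4 loaded 1 h at RT; 460/530 nm ratio gave %activity and AC50.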

[3] = Stat Signaling Pathway (AID 446; active = well fitted curve in either direction with a large enough effect, not every such curve was filed as active;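 also: ME-180 cervical cancer cells given 40 pM IL-6 alongside compound; SIE-controlled beta-lactamase reporter measured as 460/530 nm FRET emission ratio; % is scaled to controls: 0 for no effect and ±100 for the full control effect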)
Procedure, shortened: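 Normalization used AC90 stimulation (300 pM IL-6) and AC90 inhibition (125 nM pan-JAK inhibitor at 40 pM IL-6). The underlying signal is SIE-driven beta-lactamase in ME-180 cells after 5 h IL-6 exposure with compound.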

[4] = target: Glucocorticoid receptor (Homo sapiens) (UniProt P04150); experiment: GR-GFP Redistribution (AID 450;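 active = compounds whose dose series gives a full or clear partial fitted curve of increased nuclear translocation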; also: potency is read from the fitted curve at half-maximal effect); settings: U2OS GR-GFP nuclear translocation, laser cytometry, 2 h
Sequence of Glucocorticoid receptor (Homo sapiens) (P04150 whole entry, looked up, the tested form may be a part): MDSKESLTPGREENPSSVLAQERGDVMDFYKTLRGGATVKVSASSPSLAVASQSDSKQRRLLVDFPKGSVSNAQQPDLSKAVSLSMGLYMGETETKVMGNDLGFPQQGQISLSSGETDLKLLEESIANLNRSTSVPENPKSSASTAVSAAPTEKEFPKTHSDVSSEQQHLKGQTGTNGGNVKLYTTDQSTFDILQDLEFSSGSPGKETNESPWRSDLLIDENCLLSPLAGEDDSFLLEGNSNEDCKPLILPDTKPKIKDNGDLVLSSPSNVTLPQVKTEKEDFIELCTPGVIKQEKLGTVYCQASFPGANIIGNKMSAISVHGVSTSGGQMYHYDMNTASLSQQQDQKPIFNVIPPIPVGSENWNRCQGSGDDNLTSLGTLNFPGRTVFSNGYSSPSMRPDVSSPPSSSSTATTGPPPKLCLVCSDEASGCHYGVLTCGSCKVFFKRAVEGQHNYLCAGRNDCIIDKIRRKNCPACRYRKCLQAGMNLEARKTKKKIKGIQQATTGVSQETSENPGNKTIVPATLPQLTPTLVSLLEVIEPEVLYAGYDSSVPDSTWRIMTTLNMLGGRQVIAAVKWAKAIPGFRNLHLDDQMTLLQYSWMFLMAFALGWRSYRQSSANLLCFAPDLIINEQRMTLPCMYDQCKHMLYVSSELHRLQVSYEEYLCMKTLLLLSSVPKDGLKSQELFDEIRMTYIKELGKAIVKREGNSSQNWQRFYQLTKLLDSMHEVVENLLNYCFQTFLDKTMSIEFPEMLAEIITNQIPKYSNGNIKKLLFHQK

[5] = target: Glucocorticoid receptor (Homo sapiens) (UniProt P04150); experiment: GR-EFC Redistribution (AID 451; calls by dose curve; also: potency is read from the fitted curve at half-maximal effect); settings: CHO-K1 GR-EFC translocation, beta-gal luminescence, 2 h
Procedure, shortened: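 CHO-K1 cells expressing nuclear EA and GR-ED fragments of b-gal; compounds titrated up to 46 uM final, 2 h at 37 C. GR nuclear translocation read as complemented b-gal luminescence after 1 h RT detection.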

[6] = target: 3',5'-cyclic-AMP phosphodiesterase 4B (Homo sapiens) (UniProt Q07343); experiment: qHTS Assay for Inhibitors of PDE-IV (AID 607; active = well fitted activation curve with a large enough effect in the main read-out, with a control signal flat, not every such curve was filed as active; also: % of control where 0% means no effect)
Sequence of 3',5'-cyclic-AMP phosphodiesterase 4B (Homo sapiens) (Q07343 whole entry, looked up): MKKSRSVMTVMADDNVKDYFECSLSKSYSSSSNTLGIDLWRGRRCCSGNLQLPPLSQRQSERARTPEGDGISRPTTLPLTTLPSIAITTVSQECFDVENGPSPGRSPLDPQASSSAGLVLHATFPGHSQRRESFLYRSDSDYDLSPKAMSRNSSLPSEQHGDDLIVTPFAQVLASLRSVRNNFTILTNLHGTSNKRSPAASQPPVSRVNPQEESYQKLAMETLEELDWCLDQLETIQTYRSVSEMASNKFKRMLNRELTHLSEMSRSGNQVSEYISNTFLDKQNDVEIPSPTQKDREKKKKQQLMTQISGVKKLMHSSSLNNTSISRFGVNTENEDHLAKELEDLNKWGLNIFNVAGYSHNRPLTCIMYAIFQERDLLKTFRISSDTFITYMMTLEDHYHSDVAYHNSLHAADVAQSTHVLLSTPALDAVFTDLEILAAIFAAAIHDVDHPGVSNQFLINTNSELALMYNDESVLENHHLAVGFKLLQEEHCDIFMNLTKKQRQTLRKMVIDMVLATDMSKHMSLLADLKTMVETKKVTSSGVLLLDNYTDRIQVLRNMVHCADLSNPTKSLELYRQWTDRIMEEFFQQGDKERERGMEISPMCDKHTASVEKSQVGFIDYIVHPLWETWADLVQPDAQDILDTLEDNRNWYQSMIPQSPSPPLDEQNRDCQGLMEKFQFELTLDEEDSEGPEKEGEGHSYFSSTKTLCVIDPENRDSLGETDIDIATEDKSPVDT
Procedure, shortened: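 HEK293 ACTOne cells with CNG channel (1000/well), endogenous PDE4; membrane potential dye, compounds up to 22.9 uM final. Fluorescence Ex 535/Em 590; RO 20-1724 (100 uM final) as reference.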

[7] = target: Cytochrome P450 3A4 (Homo sapiens) (UniProt P08684); experiment: qHTS Assay for Activators of Cytochrome P450 3A4 (AID 885); also: nearly all actives have a fitted effect of over 65% in size
Sequence of Cytochrome P450 3A4 (Homo sapiens) (P08684 whole entry, looked up): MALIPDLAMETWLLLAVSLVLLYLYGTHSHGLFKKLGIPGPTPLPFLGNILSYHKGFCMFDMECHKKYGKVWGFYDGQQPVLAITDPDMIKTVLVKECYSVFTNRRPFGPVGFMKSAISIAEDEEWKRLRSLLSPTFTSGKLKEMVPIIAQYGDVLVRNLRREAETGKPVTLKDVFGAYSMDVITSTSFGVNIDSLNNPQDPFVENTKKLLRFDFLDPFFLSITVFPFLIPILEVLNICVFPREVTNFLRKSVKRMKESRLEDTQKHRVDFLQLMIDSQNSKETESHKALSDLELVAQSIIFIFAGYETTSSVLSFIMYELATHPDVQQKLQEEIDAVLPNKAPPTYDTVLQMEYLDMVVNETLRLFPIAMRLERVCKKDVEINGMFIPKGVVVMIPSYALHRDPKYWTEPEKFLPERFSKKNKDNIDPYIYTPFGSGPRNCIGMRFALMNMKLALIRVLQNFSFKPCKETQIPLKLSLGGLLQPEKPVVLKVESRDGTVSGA
Procedure, shortened: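 Human CYP3A4 dealkylates Luciferin-PPXE to luciferin, which luciferase detection converts to light. Substrate was at its KM (25uM), buffer 200mM KPO4, reaction 60 min at RT.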

[8] = target: ATP-dependent 6-phosphofructokinase (Trypanosoma brucei brucei) (UniProt O15648); experiment: qHTS Assay to Find Inhibitors of T. brucei phosphofructokinase: hit validation (AID 492961);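 also: luminescence reports ADP formed as PFK phosphorylates fructose-6-phosphate with ATP; % is scaled to controls: 0 for no effect and ±100 for the full control effect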
Sequence of ATP-dependent 6-phosphofructokinase (Trypanosoma brucei brucei) (O15648 whole entry, looked up): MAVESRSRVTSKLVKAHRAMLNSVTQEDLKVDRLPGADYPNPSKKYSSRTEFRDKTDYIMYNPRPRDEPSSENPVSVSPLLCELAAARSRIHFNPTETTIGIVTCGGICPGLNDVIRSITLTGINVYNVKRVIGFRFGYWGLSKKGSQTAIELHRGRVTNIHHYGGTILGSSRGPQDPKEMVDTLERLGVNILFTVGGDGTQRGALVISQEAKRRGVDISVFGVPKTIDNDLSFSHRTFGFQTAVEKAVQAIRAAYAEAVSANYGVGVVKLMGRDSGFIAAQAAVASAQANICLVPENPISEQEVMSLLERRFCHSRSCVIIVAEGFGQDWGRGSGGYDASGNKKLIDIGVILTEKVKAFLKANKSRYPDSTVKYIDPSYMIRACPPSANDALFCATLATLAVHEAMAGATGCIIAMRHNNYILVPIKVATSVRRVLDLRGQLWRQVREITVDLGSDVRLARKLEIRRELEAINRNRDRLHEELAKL
Procedure, shortened: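 Compounds titrated; %activity normalized to 0x and 1x enzyme controls, curve-fitted. Readout: ADP-Glo luminescence after 45 min room-temperature reaction of 1.25 nM PFK, 0.1 mM ATP, 0.5 mM F6P, pH 8.0.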

[9] = target: Ubiquitin carboxyl-terminal hydrolase 1 (Homo sapiens) (UniProt O94782); experiment: Inhibitors of USP1/UAF1: Pilot qHTS (AID 504865);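 also: rhodamine fluorescence freed from ubiquitin-rhodamine substrate followed over time; top concentration of the series differs between compounds; % is scaled to controls: 0 for no effect and ±100 for the full control effect; nearly all actives have a fitted effect of over 35% in size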
Sequence of Ubiquitin carboxyl-terminal hydrolase 1 (Homo sapiens) (O94782 whole entry, looked up): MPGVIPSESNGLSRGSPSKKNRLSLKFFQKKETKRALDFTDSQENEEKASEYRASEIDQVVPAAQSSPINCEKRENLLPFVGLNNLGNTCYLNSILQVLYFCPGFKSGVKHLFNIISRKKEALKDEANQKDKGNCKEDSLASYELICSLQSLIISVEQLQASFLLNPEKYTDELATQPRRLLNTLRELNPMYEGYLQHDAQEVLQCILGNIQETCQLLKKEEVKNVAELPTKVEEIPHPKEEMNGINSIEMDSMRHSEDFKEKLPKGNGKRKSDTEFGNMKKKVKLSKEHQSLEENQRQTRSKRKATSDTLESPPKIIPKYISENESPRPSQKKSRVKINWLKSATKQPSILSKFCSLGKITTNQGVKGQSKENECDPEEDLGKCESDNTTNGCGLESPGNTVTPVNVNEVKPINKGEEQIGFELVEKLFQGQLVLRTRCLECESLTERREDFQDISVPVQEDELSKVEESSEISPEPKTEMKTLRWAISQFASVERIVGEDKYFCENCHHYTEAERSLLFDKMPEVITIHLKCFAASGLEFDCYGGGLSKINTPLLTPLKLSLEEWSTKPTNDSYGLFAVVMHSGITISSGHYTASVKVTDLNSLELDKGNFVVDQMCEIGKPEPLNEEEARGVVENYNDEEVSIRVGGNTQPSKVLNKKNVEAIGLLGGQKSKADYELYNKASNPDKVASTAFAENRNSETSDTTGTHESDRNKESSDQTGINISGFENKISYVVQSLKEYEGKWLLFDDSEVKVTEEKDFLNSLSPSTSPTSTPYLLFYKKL
Procedure, shortened: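 Kinetic fluorescence assay: 1nM USP1/UAF1, 15 min compound preincubation, then 150nM Ub-Rho; 480/540 nm.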

[10] = S16 Schwann cell viability assay (CellTiter-Glo assay) (AID 624031);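 also: cellular ATP luminescence as a viability measure; plate controls were DMSO-treated cells for no effect and cell-free wells for full effect; nearly all actives have a fitted effect of over 70% in size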
Procedure, shortened: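 Native S16 Schwann cells (rat), serum-containing medium, overnight attachment then 24 h drug exposure at 37 °C/5% CO2. CellTiter-Glo ATP signal; normalized to cell-free and vehicle wells.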

[11] = S16 Schwann cell PMP22 intronic element firefly luciferase assay (AID 624032);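 also: plate controls were DMSO for no effect and PTC124 positive control mean for full effect; nearly all actives have a fitted effect of over 30% in size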
Procedure, shortened: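 Rat S16 Schwann cells stably carrying firefly luciferase driven by a PMP22 intronic element, in 10% FBS, treated 24 h at 37 C. ONE-Glo luminescence normalized to PTC124 control and DMSO (0%); curves classed by r2, magnitude and activity.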

[12] = S16 Schwann cell PMP22 intronic element beta-lactamase assay (AID 624044; calls by dose curve;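 also: 0% = DMSO and -100% = potassium clavulanate positive control; nearly all actives have a fitted effect of over 15% in size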); settings: S16 rat Schwann cells, PMP22 element beta-lactamase FRET, 24 h; ratio activity, negative = inhibition: at 38.3 µM (top of the series)
Procedure, shortened: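 Beta-lactamase reporter under a PMP22 intronic regulatory element in stable S16 rat Schwann cells; 24 h compound exposure. 460 nm blue signal normalized between DMSO (0%) and potassium clavulanate, with 535 nm FRET tracking viability; curves classed by r2 and response.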

[13] = qHTS profiling for inhibitors of Plasmodium falciparum proliferation (AID 504749);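 also: 0% = DMSO vehicle and full inhibition = artemisinin control; nearly all actives have a fitted effect of over 60% in size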; settings: P. falciparum in erythrocytes, SYBR Green DNA, 72 h, at 12.8 µM (top of the series)
Procedure, shortened: (§1)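 Each compound contacts P. falciparum-infected red blood cells for 72 h at 37 C; lysis buffer (Tris, EDTA, saponin, Triton X, SYBR Green I) is added and fluorescence measured next morning; values normalized to controls.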

3D7 = experiment: as above; settings: P. falciparum in erythrocytes, SYBR Green DNA, 72 h; series mostly up to 28.7 µM
Procedure, shortened: as §1

AA1029 = experiment: as above; settings: P. falciparum in erythrocytes, SYBR Green DNA, 72 h; series mostly up to 28.7 µM
Procedure, shortened: as §1

AS120 = experiment: as above; settings: P. falciparum in erythrocytes, SYBR Green DNA, 72 h; series mostly up to 28.7 µM
Procedure, shortened: as §1

ATS189 = experiment: as above; settings: P. falciparum in erythrocytes, SYBR Green DNA, 72 h; series mostly up to 28.7 µM
Procedure, shortened: as §1

ATS95 = experiment: as above; settings: P. falciparum in erythrocytes, SYBR Green DNA, 72 h; series mostly up to 28.7 µM
Procedure, shortened: as §1

C2A = experiment: as above; settings: P. falciparum in erythrocytes, SYBR Green DNA, 72 h; series mostly up to 28.7 µM
Procedure, shortened: as §1

CP185 = experiment: as above; settings: P. falciparum in erythrocytes, SYBR Green DNA, 72 h; series mostly up to 28.7 µM
Procedure, shortened: as §1

CP191 = experiment: as above; settings: P. falciparum in erythrocytes, SYBR Green DNA, 72 h; series mostly up to 28.7 µM
Procedure, shortened: as §1

CP192 = experiment: as above; settings: P. falciparum in erythrocytes, SYBR Green DNA, 72 h; series mostly up to 28.7 µM
Procedure, shortened: as §1

CP194 = experiment: as above; settings: P. falciparum in erythrocytes, SYBR Green DNA, 72 h; series mostly up to 28.7 µM
Procedure, shortened: as §1

CP201 = experiment: as above; settings: P. falciparum in erythrocytes, SYBR Green DNA, 72 h; series mostly up to 28.7 µM
Procedure, shortened: as §1

CP203 = experiment: as above; settings: P. falciparum in erythrocytes, SYBR Green DNA, 72 h; series mostly up to 28.7 µM
Procedure, shortened: as §1

CP211 = experiment: as above; settings: P. falciparum in erythrocytes, SYBR Green DNA, 72 h; series mostly up to 28.7 µM
Procedure, shortened: as §1

CP215 = experiment: as above; settings: P. falciparum in erythrocytes, SYBR Green DNA, 72 h; series mostly up to 28.7 µM
Procedure, shortened: as §1

CP217 = experiment: as above; settings: P. falciparum in erythrocytes, SYBR Green DNA, 72 h; series mostly up to 28.7 µM
Procedure, shortened: as §1

CP237 = experiment: as above; settings: P. falciparum in erythrocytes, SYBR Green DNA, 72 h; series mostly up to 28.7 µM
Procedure, shortened: as §1

CP238 = experiment: as above; settings: P. falciparum in erythrocytes, SYBR Green DNA, 72 h; series mostly up to 28.7 µM
Procedure, shortened: as §1

CP247 = experiment: as above; settings: P. falciparum in erythrocytes, SYBR Green DNA, 72 h; series mostly up to 28.7 µM
Procedure, shortened: as §1

CP250 = experiment: as above; settings: P. falciparum in erythrocytes, SYBR Green DNA, 72 h; series mostly up to 28.7 µM
Procedure, shortened: as §1

CP252 = experiment: as above; settings: P. falciparum in erythrocytes, SYBR Green DNA, 72 h; series mostly up to 28.7 µM
Procedure, shortened: as §1

CP256 = experiment: as above; settings: P. falciparum in erythrocytes, SYBR Green DNA, 72 h; series mostly up to 28.7 µM
Procedure, shortened: as §1

CCOC(=O)c1cncn1[C@@H](C)c1ccccc1
inactive: activity change, negative = inhibition [1] 9.06% | activity change, negative = inhibition [2] -21.8% | outcome [3] | Potency [4] > 20.6 µM | Potency [5] > 20.6 µM | outcome [6] | Potency [7] | outcome [8] | Potency [9] | Potency [10] | Potency [11] | Potency [12] | activity, negative = inhibition ([13]; parasite line A) -15.7% | activity, negative = inhibition ([13]; parasite line B) -15.4% | Potency (3D7) | Potency (AA1029) | Potency (AS120) | Potency (ATS189) | Potency (ATS95) | Potency (C2A) | Potency (CP185) | Potency (CP191) | Potency (CP192) | Potency (CP194) | Potency (CP201) | Potency (CP203) | Potency (CP211) | Potency (CP215) | Potency (CP217) | Potency (CP237) | Potency (CP238) | Potency (CP247) | Potency (CP250) | Potency (CP252) | Potency (CP256)
